Drawing on PubChem BioAssay (Tox21), this text covers Potency for eight compounds.

Inconclusive results are not listed. Some structures have more than one record in an assay (separate samples or runs), and their calls can disagree. Calls of active or inactive are those of the source. Unless noted, calls come from the whole dose curve.

Experiment [1] is described as follows: Nuclear factor erythroid 2-related factor 2/antioxidant responsive element (Nrf2/ARE) small molecule agonists: qHTS cell viability counter screen in human keratinocytes (AID 1919968; active = well fitted curve in the direction sought with a large enough effect in the repeat runs; an effect the other way counts as inactive or inconclusive; note: nearly all actives have a fitted effect of over 55% in size; note: potency is the fitted concentration of half-maximal effect). Summed up: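 CellTiter-Fluor fluorescence, read 1 h after reagent, gave viability in the same wells as the ARE-luciferase assay. KeratinoSens cells (1,500/well) had 23 h compound exposure at 37 C/5% CO2 following 5 h plating.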
(In general: In qHTS, concentration-response curves come from the screen itself.)

Experiment [2] can be described thus: Nuclear factor erythroid 2-related factor 2/antioxidant responsive element (Nrf2/ARE) small molecule agonists: luciferase reporter gene qHTS assay in human keratinocytes (AID 1919969). Note: nearly all actives have a fitted effect of over 35% in size. On the technique in general: Reporter assays use an easily measured gene product as a stand-in for the process of interest.
Experiment [3] deals with Gonadotropin-releasing hormone receptor (Homo sapiens) (UniProt P30968). The experiment in a line: Human gonadotropin-releasing hormone receptor (GnRHR) small molecule agonists, calcium flux assay in GnRHR-HEK293 cells (AID 1920063). Note: nearly all actives have a fitted effect of over 35% in size. The essentials:
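Agonist mode: compounds at 15 concentrations, in triplicate, went onto calcium dye-loaded GnRHR-HEK293 cells. Intracellular calcium was then followed as 480/540 nm fluorescence at 1 s intervals over 3 min.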
On the technique in general: Calcium assays in cells follow changes in intracellular calcium, usually with a dye or a luminescent sensor.

The target of experiment [4] is KiSS-1 receptor (Homo sapiens) (UniProt Q969F8). The experiment in a line: Human kisspeptin (KISS1R) small molecule agonists, calcium flux assay in KISS1R-HEK293 cells (AID 1920064; active = well fitted curve in the direction sought with a large enough effect in the repeat runs; an effect the other way counts as inactive or inconclusive). The essentials: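 Agonist mode: intracellular calcium rise tracked at 1 s intervals over 3 min (480/540 nm) immediately after compound addition to dye-loaded KISS1R-HEK293 stable cells. Each compound tested at 15 concentrations in triplicate.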
Chain of KiSS-1 receptor (Homo sapiens) (Q969F8 whole entry, looked up): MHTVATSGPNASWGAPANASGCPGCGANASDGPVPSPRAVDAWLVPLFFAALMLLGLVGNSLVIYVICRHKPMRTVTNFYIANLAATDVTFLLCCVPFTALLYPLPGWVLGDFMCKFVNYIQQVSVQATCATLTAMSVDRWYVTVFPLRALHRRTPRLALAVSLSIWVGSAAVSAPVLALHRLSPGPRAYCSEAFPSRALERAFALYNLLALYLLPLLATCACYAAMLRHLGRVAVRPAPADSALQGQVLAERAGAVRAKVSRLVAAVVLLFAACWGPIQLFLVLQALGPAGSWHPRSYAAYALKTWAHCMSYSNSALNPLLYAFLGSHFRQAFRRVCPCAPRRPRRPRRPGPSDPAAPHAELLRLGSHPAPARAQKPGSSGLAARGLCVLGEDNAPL

Experiment [5] is described as follows: G protein-coupled receptor (GPCR) small molecule agonists, calcium flux assay: HEK293 wild type cell line counter screen (AID 1920065). The essentials:
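Calcium flux counter screen: compound added in agonist mode at 15 concentrations in triplicate to dye-loaded parental HEK293 cells. Fluorescence (480/540) read kinetically for 3 min; ATP served as positive control.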

Experiment [6] can be described thus: p53 small molecule agonists, cell-based qHTS assay with human liver microsomes (AID 1963577).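 Note: p53 response element beta-lactamase reporter cells with liver microsomes plus NADPH.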 Summed up:
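Metabolically competent format: test substances, human liver microsomes and NADPH (both 0.5 mg/mL final) incubated with p53RE-bla cells 16 h at 37 C. Beta-lactamase reporter signal then quantified by fluorescence.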

Experiment [7] in a line: p53 small molecule agonists, cell-based qHTS assay with rat liver microsomes (AID 1963578). The essentials: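 Each plate received p53RE-bla cells, then compound, then rat liver microsomes and NADPH (both 0.5 mg/mL final). Plates were held 16 h at 37 C, and beta-lactamase activity was detected with LiveBLAzer over 2 h.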
Experiment [8] in a line: p53 small molecule agonists, cell-based qHTS assay with human liver microsomes: qHTS cell viability counter screen (AID 1963579). Note: nearly all actives have a fitted effect of over 45% in size. The essentials: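 Tox21 library compounds, delivered from DMSO stocks, were tested on p53RE-bla cells together with 0.5 mg/mL human liver microsomes and 0.5 mg/mL NADPH (final) over 16 h at 37 C; CellTiter-Glo luminescence served as the cytotoxicity measure.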

A short description of experiment [9]: p53 small molecule agonists, cell-based qHTS assay with rat liver microsomes: qHTS cell viability counter screen (AID 1963580). Note: nearly all actives have a fitted effect of over 45% in size. The essentials:
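Rat liver microsome (0.5 mg/mL final) and NADPH (0.5 mg/mL final) co-incubation with compounds for 16 h at 37 C on HCT-116 p53RE-bla cells; cytotoxicity taken from intracellular ATP luminescence.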

A short description of experiment [10]: p53 small molecule agonists, cell-based qHTS assay: qHTS cell viability counter screen (AID 1963581). Note: nearly all actives have a fitted effect of over 45% in size. The essentials: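 Counter screen read by CellTiter-Glo luminescence (ATP content, 30 min at room temperature), run in the same wells as the beta-lactamase reporter read. HCT-116 p53RE-bla cells saw compounds for 16 h at 37 C.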
Experiment [11] can be described thus: p53 small molecule agonists, cell-based qHTS assay (AID 1963582; active = well fitted activation curve with a large enough effect in the signal ratio in the repeat runs, not every such curve was filed as active; the % refers to the signal ratio). Summed up:
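Read-out is beta-lactamase FRET fluorescence after 2 h at room temperature with LiveBLAzer B/G substrate. p53 response element-bla cells were treated 16 h at 37 C with compounds in DMSO, added 5 h after seeding.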

Experiment [12] is described as follows: cAMP Responsive Elements (CRE) small molecule agonists, cell-based qHTS assay (AID 1963590). The essentials: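 Agonist mode: compound added to CRE-bla HEK 293T cells (2,000/well, 18 h after plating) for 3 h at 37 C/5% CO2. Reporter activity detected via FRET beta-lactamase substrate, 2 h room-temperature loading.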
The nature of experiment [13]: cAMP Responsive Elements (CRE) small molecule antagonists, cell-based qHTS assay (AID 1963591; active = well fitted inhibition curve with a large enough effect in the signal ratio in the repeat runs, not every such curve was filed as active; the % refers to the signal ratio). Summed up: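 Antagonist mode: compounds are added alongside the adenylyl cyclase activator NKH477 (0.25 uM final) to CRE-bla HEK293T cells for 3 h. LiveBLAzer FRET substrate, 2 h at room temperature, reports bla expression.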
Experiment [14] addresses Beta-2 adrenergic receptor (Homo sapiens) (UniProt P07550). As to the kind of experiment: Adrenergic beta2 receptor (ADRB2) small molecule antagonists, cell-based qHTS assay (AID 1963592). Note: series mostly up to about 92 µM; nearly all actives have a fitted effect of over 50% in size. The essentials:
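Assay format: CHO-ADRB2 cells, 18-20hr seeding at 37C/5% CO2, then compound plus 1nM isoproterenol agonist mix for 0.5hr RT. Homogeneous time-resolved fluorescence cAMP detection after 1hr, expressed as 665/615 nm ratio.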

Experiment [15] has the same target. As to the kind of experiment: Adrenergic beta2 receptor (ADRB2) small molecule agonists, cell-based qHTS assay (AID 1963593).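 Note: CHO cells stably overexpressing human ADRB2.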 Summed up: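 CHO cells stably over-expressing ADRB2 were plated overnight at 37C, then dosed with compounds plus a stimulation mix containing 100uM IBMX and 25uM Ro-20-1724 for 0.5hr at room temperature. cAMP was measured by HTRF competition, 1hr.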

Experiment [16] concerns the target D(2) dopamine receptor (Homo sapiens) (UniProt P14416). As to the kind of experiment: Dopamine D2 receptor (DRD2) small molecule agonists, cell-based qHTS assay (AID 1963594). Note: nearly all actives have a fitted effect of over 35% in size. The essentials: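 cAMP accumulation in DRD2-HEK293 cells measured by HTRF after 1 h detection; compounds added 10 min before NKH477 (200nM […]) forskolin-analogue stimulation, 30 min at room temperature, with Ro20-1724 present at 0.1 mM final.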

For experiment [17] the target is unchanged. The experiment in a line: Dopamine D2 receptor (DRD2) small molecule antagonists, cell-based qHTS assay (AID 1963595; active = well fitted inhibition curve with a large enough effect in the signal ratio in the repeat runs, with a control signal flat; the % refers to the signal ratio). Summed up:
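Human DRD2 antagonist qHTS measuring cAMP by HTRF. The cells are exposed to compound for 10 min, then to NKH477 (200 nM) and quinpirole (12 nM) for 30 min at RT, with Ro20-1724 (0.1 mM) present throughout.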

Chain of Beta-2 adrenergic receptor (Homo sapiens) (P07550 whole entry, looked up): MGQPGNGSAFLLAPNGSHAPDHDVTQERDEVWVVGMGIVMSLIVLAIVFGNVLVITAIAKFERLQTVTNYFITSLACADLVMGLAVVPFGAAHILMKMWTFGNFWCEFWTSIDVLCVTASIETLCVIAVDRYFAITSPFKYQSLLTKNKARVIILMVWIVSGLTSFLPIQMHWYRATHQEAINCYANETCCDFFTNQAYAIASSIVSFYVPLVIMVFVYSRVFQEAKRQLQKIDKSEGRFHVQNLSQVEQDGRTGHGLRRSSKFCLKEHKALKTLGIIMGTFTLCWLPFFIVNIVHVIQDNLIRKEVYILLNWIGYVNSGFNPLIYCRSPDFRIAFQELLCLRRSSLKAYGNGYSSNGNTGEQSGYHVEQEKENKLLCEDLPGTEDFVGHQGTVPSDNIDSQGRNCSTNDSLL
Chain of D(2) dopamine receptor (Homo sapiens) (P14416 whole entry, looked up): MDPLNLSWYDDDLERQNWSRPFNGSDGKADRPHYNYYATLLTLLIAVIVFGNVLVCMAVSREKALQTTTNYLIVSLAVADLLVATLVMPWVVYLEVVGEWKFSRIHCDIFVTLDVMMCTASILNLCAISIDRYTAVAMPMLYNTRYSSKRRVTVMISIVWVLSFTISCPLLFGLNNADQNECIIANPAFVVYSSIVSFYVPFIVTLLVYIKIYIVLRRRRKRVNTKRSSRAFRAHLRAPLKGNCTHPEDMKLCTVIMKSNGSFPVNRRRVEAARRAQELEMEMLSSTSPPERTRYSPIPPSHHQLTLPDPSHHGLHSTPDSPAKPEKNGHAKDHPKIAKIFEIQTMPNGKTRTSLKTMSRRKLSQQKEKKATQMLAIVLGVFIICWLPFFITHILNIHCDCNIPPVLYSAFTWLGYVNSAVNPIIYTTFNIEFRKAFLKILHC
Chain of Gonadotropin-releasing hormone receptor (Homo sapiens) (P30968 whole entry, looked up): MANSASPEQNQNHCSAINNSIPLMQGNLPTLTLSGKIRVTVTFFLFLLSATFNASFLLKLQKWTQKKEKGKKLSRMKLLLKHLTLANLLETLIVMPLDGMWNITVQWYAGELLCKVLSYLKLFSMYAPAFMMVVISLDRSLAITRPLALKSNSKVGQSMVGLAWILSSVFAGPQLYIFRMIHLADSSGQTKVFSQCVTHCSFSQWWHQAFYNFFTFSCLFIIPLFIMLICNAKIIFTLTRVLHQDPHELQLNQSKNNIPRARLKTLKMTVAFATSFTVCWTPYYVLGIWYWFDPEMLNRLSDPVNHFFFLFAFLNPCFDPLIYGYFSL

With `CCCNC(=O)NS(=O)(=O)c1ccc(Cl)cc1`, the Potency result in experiment [1], in experiment [2], in experiment [3], in experiment [4], in experiment [5] and in [6] was “inactive” throughout. Further, the Potency result in [7], in [8], in experiment [9], in experiment [10], in experiment [11] and in experiment [12] was “inactive” throughout. For the same compound, the Potency result in [13], in experiment [14], in experiment [15], in [16] and in [17] was “inactive” throughout.
Turning to `OC[C@@H](O)[C@@H](O)[C@H](O)[C@@H](O)CO`, the Potency result in [1], in experiment [2], in experiment [3], in experiment [4], in experiment [5] and in experiment [6] was “inactive” throughout. The Potency entry in [7], in experiment [8], in experiment [9], in experiment [10], in experiment [11] and in experiment [12] was “inactive” in each case. Further, the Potency entry in experiment [13], in experiment [14], in experiment [15], in experiment [16] and in experiment [17] was “inactive” in each case.
Consider `CC1Cc2ccccc2N1NC(=O)c1ccc(Cl)c(S(N)(=O)=O)c1` (configuration not stated), for which the Potency entry in experiment [1], in [2], in experiment [3], in experiment [4], in experiment [5] and in experiment [6] was “inactive” throughout. The Potency result in experiment [7], in experiment [8], in [9], in experiment [10], in experiment [11] and in experiment [12] was “inactive” each time. Besides, the Potency entry in experiment [13], in [14], in experiment [15], in experiment [16] and in experiment [17] was “inactive” in each case.
Consider `CCCN(CCC)S(=O)(=O)c1ccc(C(=O)O)cc1`, for which the Potency result in [1], in experiment [2], in experiment [3], in [4], in [5] and in experiment [6] was “inactive” each time. In addition, the Potency result in experiment [7], in experiment [8], in experiment [9], in [10], in [11] and in experiment [12] was “inactive” throughout. The Potency entry in experiment [13], in experiment [14], in experiment [15], in experiment [16] and in experiment [17] was “inactive” throughout.
Consider `CC[C@H](C)C(=O)O[C@H]1C[C@@H](C)C=C2C=C[C@H](C)[C@H](CC[C@@H]3C[C@@H](O)CC(=O)O3)[C@H]21`, for which the Potency in experiment [1] is 69.6 µM (active) and inactive. The Potency result in experiment [2], in experiment [3], in experiment [4], in [5], in [6] and in [7] was “inactive” throughout. Moreover, the Potency result in experiment [8], in [9], in experiment [10], in experiment [11], in [12] and in experiment [13] was “inactive” each time. In experiment [14], the Potency entry is “inactive”.
With `Cc1ncc([N+](=O)[O-])n1CCO`, the Potency entry in [1], in [2], in experiment [3], in experiment [4], in experiment [5] and in experiment [6] was “inactive” in each case. Moreover, the Potency entry in experiment [7], in [8], in [9], in experiment [10], in experiment [11] and in [12] was “inactive” in each case. The Potency entry in experiment [13], in [14], in experiment [15] and in experiment [16] was “inactive” each time.
Take `NS(=O)(=O)c1cc2c(cc1Cl)NCNS2(=O)=O`: the Potency entry in experiment [1], in experiment [2], in [3], in [4], in experiment [5] and in experiment [6] was “inactive” each time. Also, the Potency entry in [7], in experiment [8], in experiment [9], in [10], in experiment [11] and in experiment [12] was “inactive” each time. Besides, the Potency entry in [13], in [14], in experiment [15], in experiment [16] and in experiment [17] was “inactive” each time.
Regarding `CC1(C)S[C@@H]2[C@H](NC(=O)[C@H](N)c3ccccc3)C(=O)N2[C@H]1C(=O)O`, the Potency result in [1], in experiment [2], in [3], in [4], in experiment [5] and in experiment [6] was “inactive” throughout. Besides, the Potency result in experiment [7], in [8], in experiment [9], in experiment [10], in [11] and in experiment [12] was “inactive” throughout. Also, the Potency entry in experiment [13], in [14], in experiment [15], in experiment [16] and in experiment [17] was “inactive” throughout.
